hcDAF12 agonist = activates DAF-12 receptor from parasite H. contortus. activation, % at 6.8 µM. HEK293 hcDAF-12 lit1-tk-luc reporter, luminescence; 0% DMSO, 100% Δ7-dafachronic acid. 1.4% of 370,000 active;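 active means activation above the mean of all tested compounds plus 3 SD, cut at about 5.5% in these data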;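 further: 100% = response to 3 µM Δ7-dafachronic acid high control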
FXN GAA850 act = increases GAA850 frataxin promoter reporter activity; 0.56% of 360,000 active; activation, % at 6 µM; HEK293 lucGAA850 FXN promoter luciferase reporter, 24 h; percent of 10 µM SAHA response;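 active means activation above the average of all compounds screened plus 3 SD, cutoff fixed separately per campaign, cut at about 7.5% in these data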;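 further: 0% = DMSO wells and 100% = 10 µM SAHA wells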
hgDAF12 agonist = agonists of H. glycines DAF-12 nuclear receptor. HEK293 GAL4-hgDAF12 UAS-luciferase reporter, agonist luminescence; normalized to butyrate control. activation, % at 6.8 µM. 1.8% of 370,000 active. AID 687014;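 active means activation above a cutoff set at the mean of all screened compounds plus 3 SD, cut at about 10% in these data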;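 further: 0% = DMSO wells and 100% = sodium butyrate wells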
ssDAF-12 act = activates DAF-12 receptor from parasite S. stercoralis. HEK293 ssDAF-12/GRIP1 lit1-tk-luc reporter, luminescence; % of 3 µM dafachronic acid response. activation, % at 6.8 µM. 1% of 370,000 active;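 active means activation above the mean over all tested compounds plus 3 SD, cut at about 0.9% in these data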;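 further: 0% = DMSO-only wells and 100% = 3 µM delta7-dafachronic acid wells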
DAX1 inh-1 = NR0B1 (DAX1) inhibition; P51843; HEK293 Gal4-DAX1 luciferase reporter, luminescence; inhibition, % at 6.75 µM; 0.99% of 340,000 active; AID 504766;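 active means inhibition above the mean over all tested compounds plus 3 SD, cut at about 4.2% in these data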;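 further: 0% = DAX1-transfected cells with DMSO and 100% = empty-vector control cells with DMSO; inhibition shows as a rise in luminescence from relieved DAX1 repression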
Target sequence (P51843 207-470 limits assumed): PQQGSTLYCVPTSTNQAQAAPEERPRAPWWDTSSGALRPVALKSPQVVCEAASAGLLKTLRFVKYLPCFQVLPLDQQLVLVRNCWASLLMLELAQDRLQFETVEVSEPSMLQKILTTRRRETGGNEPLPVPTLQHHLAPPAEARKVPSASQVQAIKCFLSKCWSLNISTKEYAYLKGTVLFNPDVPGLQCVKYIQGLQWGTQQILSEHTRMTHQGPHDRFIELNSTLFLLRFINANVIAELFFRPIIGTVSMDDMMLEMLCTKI
DAX1 inh-2 = blocks DAX1 repression of SF-1 activated StAR promoter; HEK293T StAR-luciferase reporter, SF-1/DAX-1 repression relief; 1.1% of 370,000 active; AID 652010; inhibition, % at 6.8 µM;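 active means inhibition above the mean over all tested compounds plus 3 SD, cut at about 3.6% in these data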;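 further: 0% = DAX-1 cells with DMSO and 100% = cells lacking DAX-1 with DMSO; higher inhibition means more luminescence from relief of DAX-1 repression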
Starred values were filed as active, the others as inactive; / = no result shown. Only some compounds are listed: those with a hit (about 4.5% of all), similar ones and a draw of the others.

SMILES | hcDAF12 agonist | FXN GAA850 act | hgDAF12 agonist | ssDAF-12 act | DAX1 inh-1 | DAX1 inh-2
COc1ccc(NC(=O)Nc2ccc(F)cc2F)cc1 | 3 | 7 | 6 | 1.1* | 3 | 1
Cc1ccc(NC(=O)CCCCCNS(=O)(=O)c2ccc(C)cc2)cc1 | 2 | 1 | -1 | 1.1* | 1 | 1
Clc1cccc(Cc2c(C3CCCCC3)nc3c4ccccc4ccn23)c1 | 6.3* | / | 7 | 1 | / | 3.8*
COc1cc(OC)nc(Nc2nc(C(N)c3ccccc3)cs2)n1 (stereo not drawn) | -2 | -3 | -2 | -2 | / | 1
O=C(Cc1ccccc1)Nc1cc2c(cc1Cl)OCCCO2 | 2 | 2 | 9 | 0 | 2 | 1
O=C(Nc1ccc(Cl)cc1)C1CCCN(S(=O)(=O)c2cnc[nH]2)C1 (stereo not drawn) | -1 | -4 | 0 | -1 | 1 | 0
CCCCNC(=O)N(C)c1nc2ccccc2s1 | 5.8* | 4 | 9 | -1 | 0 | 4
Fc1ccccc1Cn1ccc2ccc(-c3ccc4ccn(Cc5ccccc5F)c4c3)cc21 | -2 | / | 3 | -1 | / | -1
O=C(NC1CC1)c1sc2cc(Cl)ccc2c1Cl | 1 | 1 | 6 | 0 | 1 | 4.3*
CCCc1ccc(S(=O)(=O)N2CCN(C(=O)CN3C(=O)NC(C)(C4CC4)C3=O)CC2)cc1 (stereo not drawn) | 1 | -1 | -2 | -1 | 4.3* | 1
CC1=C(C(=O)OC(C)(C)C)C(c2ccco2)C(C#N)=C(N)O1 (stereo not drawn) | -1 | 1 | -1 | -2 | 1 | 0
CCOC(=O)[C@]12CCCC=C1N(Cc1ccc(OC)cc1)C(=O)[C@@H]2CC(=O)NCc1ccc(C)o1 | -4 | / | -1 | -1 | / | -2
COC(=O)[C@]12C[C@H](CC(=O)N3CCN(C(=O)C4CC4)CC3)C(=O)N(Cc3ccccc3)C1=C[C@H](COCc1ccccc1)O[C@@H]2C | -1 | / | 0 | -1 | / | 0
CC(C)N1CCCCC(NC(=O)c2ccc(F)cc2)C1=O (stereo not drawn) | -1 | / | 0 | -1 | / | 0
CC(C)OC(=O)CSc1nnc2c3ccccc3n(C)c2n1 | 3 | 3 | 0 | -1 | 0 | 0
C#CCN1CC(N(C)CCOC(=O)c2cc(C)cc(C)c2)CS1(=O)=O (stereo not drawn) | -3 | / | -4 | -1 | / | 1
CCOC(=O)C1=C(C)Nc2nc(C)nn2C1c1ccc(OCC)c(OC)c1 (stereo not drawn) | 0 | -1 | -3 | -1 | -2 | 0
CC(=O)c1ccc(N2CCN(S(=O)(=O)c3ccc4c(c3)CCC(=O)N4)CC2)cc1 | -1 | -1 | 0 | -1 | / | -1
C[C@@H]1CN([C@H](C)CO)C(=O)CCCn2nncc2CO[C@H]1CN(C)C(=O)c1ccccc1 | 0 | -1 | 13* | -1 | 0 | 0
COC(=O)/C(=C\C(=O)c1ccccc1)Nc1ccc(OC)cc1 | 2 | 2 | 3 | 0 | 2 | 1
Cc1ccc(S(=O)(=O)NCCCNS(=O)(=O)c2ccccc2[N+](=O)[O-])cc1 | -3 | -2 | 0 | -1 | 1 | -1
CC(C)Cc1cc(C(=O)Nc2ccc(F)cc2F)no1 | 1 | 1 | 12* | -1 | 1 | 3.9*
CCOC(=O)c1cc(C#N)c(SCC(N)=O)[nH]c1=O | 1 | -1 | 2 | -2 | 4.5* | 0
C=CC[C@@]1(c2ccc(Br)cc2OC)Oc2ccccc2-c2nccnc21 | -2 | / | 0 | -2 | / | -1
COc1cccc(-c2cnc3cccnn23)c1 | -1 | 5 | 12* | -1 | / | 2
SMILES | hcDAF12 agonist | FXN GAA850 act | hgDAF12 agonist | ssDAF-12 act | DAX1 inh-1 | DAX1 inh-2
CCCCCCC[C@H](N)[C@H](O)C(=O)N(C)[C@@H](CCS(C)=O)C(=O)N[C@@H](Cc1ccc(O)cc1)C(=O)O (stereo partly drawn) | -1 | / | 1 | -1 | / | /
NC(=S)c1ccc(OCCCc2ccccc2)cc1 | 2 | 4 | 12* | -1 | 3 | 1
O=C(NCc1ccco1)C1CC(c2ccc(C(F)(F)F)cc2)=NO1 (stereo not drawn) | -1 | -1 | 1 | -1 | 1 | 0
CCCCC(=O)N1CCN(C(=O)c2ccc3nc(C)n(C4CCCC4)c3c2)CC1 | 0 | / | 2 | -2 | / | 0
CCCCN1C(=O)N(c2ccccc2Cl)C(C)(O)CC1(C)C (stereo not drawn) | 0 | 1 | -1 | -1 | 0 | 0
c1ccc2nc3c(nc2c1)OCC1CCCCN31 (stereo not drawn) | 6.2* | 2 | 8 | 1 | 4 | 1
COc1ccc2c(c1)CC/C(=C/c1ccccn1)C2=O | 0 | 7 | 0 | -1 | -2 | 0
C/C(=N/NC(=O)c1ccc(Br)o1)c1cccc(NC(=O)c2ccc(F)cc2)c1 | 4 | 3 | 8 | 0 | 3 | 3
N/C(=N\OC(=O)c1ccc(Cl)cc1Cl)c1cccnc1 | 1 | 7 | 11* | -1 | 3 | 2
O=C(COC(=O)/C=C/c1cccs1)Nc1ccc2ccccc2c1 | 1 | 2 | -1 | -1 | -1 | 0
COC(=O)c1ccc2nc(-c3cccc(Br)c3)c(Cc3ccsc3)n2c1 | 0 | / | 0 | -1 | / | 3.8*
COC(=O)[C@]12C[C@H](CC(=O)N3CCC(c4ccccc4)CC3)C(=O)N(CCC3=CCCCC3)C1=C[C@H](C1CCCC1)O[C@@H]2C | 0 | / | -1 | -1 | / | -1
O=S1(=O)C=CCN1Cc1cn(Cc2ccccc2)nn1 | 1 | / | 3 | -2 | / | 1
CC(=O)c1ccc(NC(=O)C2Cc3ccccc3CN2C(=O)c2ccccc2)cc1 (stereo not drawn) | 6.0* | 2 | 3 | 0 | -1 | 0
NNC(=O)c1ccc(Oc2cc(Cl)cc(Cl)c2)o1 | -1 | 1 | -1 | 0 | 4.3* | 0
Cc1ccc(S(=O)(=O)N2[C@H](CC(=O)c3cccs3)OC[C@@H]2C)cc1 | -2 | / | -1 | -1 | / | 0
Cc1ccccc1C(=O)Nc1ccc2c(c1)OCCO2 | 5 | 2 | 11* | 1.8* | -3 | 3
O=C(CCNc1ccccc1)c1ccc2c(c1)OCO2 | 4 | 7 | 11* | 1 | 4.8* | 3
COc1cccc(C(=O)COC(=O)c2cccs2)c1 | 2 | 1 | 2 | -1 | 1 | 1
OCC[C@@H]1C[C@@H](O)[C@H](O)[C@@]2(Cc3ccccc3O2)O1 | -3 | 1 | 2 | 0 | 1 | 0
COC(=O)C1CN(CCc2ccccc2)CCS(=O)(=O)N1Cc1ccccc1 (stereo not drawn) | 3 | / | 3 | -1 | / | -1

Screening results as filed in PubChem BioAssay.
